According to PubChem BioAssay (EPA / NIEHS):
“And” between values parts separate entries of the source, which are not always exact repeats. Identical values can stand only once. A structure can be active in one record and inactive in another. The source made the active and inactive calls. The calls were made as follows: active = hit-call score of the fitted dose curve at least 0.9, where 1 is the maximum; inactive = score below 0.9.

Legend:
[1] = read-out: Interleukin-8 (IL8), CXCL8 (gene 3576); assay: BSK_BF4T_IL8: BioMAP Diversity Plus: BF4T Assay for Interleukin-8 (IL8) Biomarker Activity (AID 2284263); conditions: primary human bronchial epithelial cells with fibroblasts
Procedure, shortened: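 Human bronchial epithelial cells with dermal fibroblasts co-culture; IL-8 measured by ELISA 24 hours after dosing, fitted vs DMSO. Cytotoxicity tracked in parallel cultures by SRB total-protein staining.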

[2] = read-out: Interleukin-1 alpha (IL1a), IL1A (gene 3552); assay: BSK_BF4T_IL1a: BioMAP Diversity Plus: BF4T Assay for Interleukin-1 alpha (IL1a) Biomarker Activity (AID 2284264); conditions: primary human bronchial epithelial cells with fibroblasts
Procedure, shortened: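 Human bronchial epithelial cells co-cultured with dermal fibroblasts, dosed and read at 24 h. Secreted/surface IL-1α quantified by ELISA; gain-of-signal fitted relative to DMSO baseline. Parallel SRB total-protein staining tracked cytotoxicity.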

[3] = read-out: Decorin, DCN (gene 1634); assay: BSK_MyoF_Decorin: BioMAP Diversity Plus: MyoF Assay for Decorin Biomarker Activity (AID 2284265); conditions: primary human lung fibroblasts
Procedure, shortened: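 Compound is added to lung fibroblast cultures; cells incubate 24 h; decorin is then measured by ELISA; the response is analysed upward against DMSO controls.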

[4] = read-out: KRT18 (gene 3875); assay: BSK_BF4T_Keratin818: BioMAP Diversity Plus: BF4T Assay for Keratin 818 Biomarker Activity (AID 2284266); conditions: primary human bronchial epithelial cells with fibroblasts
Procedure, shortened: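 Co-culture of human bronchial epithelial cells and dermal fibroblasts, chemical exposure 24 h. Keratin 8/18 measured by ELISA; positive-direction fit vs DMSO. SRB total protein run in parallel cultures for cytotoxicity.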

[5] = BSK_MyoF_SRB: Viability Assessment in the BioMAP Diversity Plus: MyoF Assay (AID 2284267); conditions: primary human lung fibroblasts;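 also: total protein by SRB absorbance in parallel cultures as cytotoxicity measure; cells assessed 24 h after compound addition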
Procedure, shortened: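 Human lung fibroblasts dosed with chemical and assessed 24 h later for overt cytotoxicity in parallel cultures. Total protein quantified by sulforhodamine B staining (0.1% SRB after 10% TCA fixation), read at 560 nm, analysed in positive direction versus DMSO baseline.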

[6] = read-out: Matrix Metallopeptidase 1 (MMP1), MMP1 (gene 4312); assay: BSK_MyoF_MMP1: BioMAP Diversity Plus: MyoF Assay for Matrix Metallopeptidase 1 (MMP1) Biomarker Activity (AID 2284268); conditions: primary human lung fibroblasts
Procedure, shortened: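 Lung fibroblast cultures were dosed with test chemicals and, after 24 h, MMP1 levels were measured by ELISA; responses were referenced to DMSO and analysed for increases.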

[7] = read-out: TIMP metallopeptidase inhibitor 1 (TIMP1), TIMP1 (gene 7076); assay: BSK_MyoF_TIMP1: BioMAP Diversity Plus: MyoF Assay for TIMP metallopeptidase inhibitor 1 (TIMP1) Biomarker Activity (AID 2284269); conditions: primary human lung fibroblasts
Procedure, shortened: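 ELISA quantified TIMP-1 levels after 24 h dosing of primary human lung fibroblasts, with DMSO as baseline. Parallel SRB total protein staining (0.1% SRB after TCA fixation, 560 nm) flagged overt cytotoxicity.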

[8] = read-out: Matrix Metallopeptidase 1 (MMP1), MMP1 (gene 4312); assay: BSK_BF4T_MMP1: BioMAP Diversity Plus: BF4T Assay for Matrix Metallopeptidase 1 (MMP1) Biomarker Activity (AID 2284270); conditions: primary human bronchial epithelial cells with fibroblasts
Procedure, shortened: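 Co-culture of human bronchial epithelial cells and dermal fibroblasts; MMP-1 levels measured by ELISA 24 hours after chemical dosing, relative to DMSO. Cytotoxicity checked in parallel cultures by SRB total-protein staining.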

[9] = read-out: Tissue plasminogen activator (tPA), PLAT (gene 5327); assay: BSK_BF4T_tPA: BioMAP Diversity Plus: BF4T Assay for Tissue plasminogen activator (tPA) Biomarker Activity (AID 2284272); conditions: primary human bronchial epithelial cells with fibroblasts
Procedure, shortened: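 tPA level quantified by ELISA at 24 h post-treatment in bronchial epithelial/dermal fibroblast co-cultures, gain of signal scored against DMSO baseline. Parallel cultures stained with 0.1% SRB (560 nm) to flag overt cytotoxicity.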

[10] = read-out: Matrix Metallopeptidase 3 (MMP3), MMP3 (gene 4314); assay: BSK_BF4T_MMP3: BioMAP Diversity Plus: BF4T Assay for Matrix Metallopeptidase 3 (MMP3) Biomarker Activity (AID 2284271); conditions: primary human bronchial epithelial cells with fibroblasts
Procedure, shortened: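 Co-culture of human bronchial epithelial cells and dermal fibroblasts dosed 24 h; MMP-3 measured by ELISA, positive-direction fit versus DMSO. Cytotoxicity tracked by SRB total-protein staining (560 nm) in parallel cultures.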

Measured: AC50

NCC(F)(F)C(F)(F)C(F)(F)C(F)(F)C(F)(F)C(F)(F)F
not listed: [10]
inactive: all other assays above

NC(=O)C(F)(F)C(F)(F)C(F)(F)C(F)F
not listed: [1] | [3] | [4]
inactive: all other assays above

CCOC(=O)CC(=O)C(F)(F)C(F)(F)F
not listed: [1] | [4] | [10]
inactive: all other assays above

OCC(F)(F)C(F)(F)C(F)(F)C(F)(F)C(F)(F)C(F)(F)C(F)(F)C(F)(F)CO
active: [5] 47.2 µM | [6] 49.5 µM | [9] 9.85 µM and 12.6 µM
inactive: [2] | [3] | [5] | [6] | [7] | [8]

NC(=O)C(F)(F)C(F)(F)C(F)(F)C(F)(F)C(N)=O
not listed: [4] | [10]
inactive: all other assays above

OCC(F)(F)C(F)(F)C(F)(F)C(F)(F)C(F)(F)C(F)(F)CO
not listed: [1] | [4] | [10]
inactive: all other assays above

NCC(F)(F)C(F)(F)C(F)(F)C(F)(F)C(F)(F)C(F)(F)C(F)(F)C(F)(F)F
not listed: [1] | [4] | [10]
inactive: all other assays above

FC(F)(F)C(F)(F)C(F)(F)C(F)(F)C(F)(F)C(F)(F)C(F)(F)CCI
inactive: [2] | [5] | [6] | [7] | [8] | [9]

O=C=Nc1cccc2c(N=C=O)cccc12
inactive: [5] | [6] | [7]

CCN(CC)c1ccc(N=Nc2ccccc2)cc1
inactive: [3] | [7]
active: [5] 20 µM | [6] 5.14 µM

O=C(O)C(F)(F)C(F)(F)C(F)(F)OC(F)(C(F)(F)F)C(F)(F)F
inactive: [2] | [5] | [6] | [7] | [8] | [9]

CC(C)CCCC(C)CCO (stereo unspecified)
active: [5] 34.5 µM | [6] 33.7 µM
inactive: [3] | [7]

CCN(CC)c1ccc(C=O)c(O)c1
inactive: [5] | [6] | [7]

CCN(CC)c1ccc2c(c1)Oc1cc(N(CC)CC)ccc1C21OC(=O)c2ccccc21
inactive: [5] | [6] | [7]

CC1=CC2C3C=CC(C3)C2C1C (stereo unspecified)
inactive: [5] | [6] | [7]

O=C(O)C(F)(F)C(F)(F)C(F)(F)C(F)(F)C(F)(F)C(F)(F)C(F)F
inactive: [2] | [5] | [6] | [7] | [8] | [9]

OCC(O)CC(F)(F)C(F)(F)C(F)(F)C(F)(F)F (stereo unspecified)
inactive: [2] | [5] | [6] | [7] | [8] | [9]

Cc1ccc(S(=O)(=O)C(I)I)cc1
active: [3] 5.2 µM | [5] 8.6 µM | [6] 11.2 µM | [7] 5.97 µM

NC(O)(C(F)(F)F)C(F)(F)F
inactive: [2] | [5] | [6] | [7] | [8] | [9]

O=C(O)CCC(F)(F)C(F)(F)C(F)(F)F
inactive: [2] | [5] | [6] | [7] | [8] | [9]

Cc1cc(O)c(C(C)(C)C)cc1C(C)(C)C
active: [5] 5.29 µM | [6] 9.48 µM | [7] 7.71 µM

Cc1cc(C)c(O)c(C(C)(C)C)c1
inactive: [6]
active: [5] 35.9 µM | [7] 31.6 µM

C=CC(=O)OCCC(F)(F)C(F)(F)C(F)(F)C(F)(F)F
inactive: [2] | [5] | [6] | [7] | [8] | [9]

O=C1C=CC(=O)N1c1ccc(Cc2ccc(N3C(=O)C=CC3=O)cc2)cc1
active: [5] 3.58 µM | [6] 11.7 µM | [7] 5.94 µM

OCCCCC(F)(F)C(F)(F)C(F)(F)C(F)(F)F
inactive: [2] | [5] | [6] | [7] | [8] | [9]

C[C@]12CC[C@H]3C(=CCc4cc(O)ccc43)[C@@H]1CCC2=O
inactive: [3] | [5] | [6] | [7]

O=C1c2c(O)ccc(Nc3ccc(CCO)cc3)c2C(=O)c2c([N+](=O)[O-])ccc(O)c21
inactive: [7]
active: [5] 11 µM | [6] 11 µM

O=S(=O)(O)CCC(F)(F)C(F)(F)C(F)(F)C(F)(F)C(F)(F)C(F)(F)C(F)(F)C(F)(F)F
inactive: [2] | [5] | [6] | [7] | [8] | [9]

Cc1cnccn1
inactive: [3] | [5] | [6] | [7]

NS(=O)(=O)C(F)(F)C(F)(F)C(F)(F)C(F)(F)C(F)(F)C(F)(F)F
inactive: [2] | [6] | [7] | [8] | [9]
active: [5] 13.4 µM and 30 µM

Brc1nc2ccccc2s1
inactive: [5] | [6] | [7]

CC(C)(C)c1cc(CCC(=O)NCCCCCCNC(=O)CCc2cc(C(C)(C)C)c(O)c(C(C)(C)C)c2)cc(C(C)(C)C)c1O
inactive: [3] | [5] | [6] | [7]

Nc1cc([N+](=O)[O-])cc(Cl)c1O
inactive: [5] | [6] | [7]

CCN(CC)c1ccc(C=O)cc1
inactive: [5] | [6] | [7]

O=C(c1ccccc1)c1ccc(O)cc1O
inactive: [5] | [6] | [7]

OCC(O)CC(F)(F)C(F)(F)C(F)(F)C(F)(F)C(F)(F)C(F)(F)C(F)(F)C(F)(F)F (stereo unspecified)
inactive: [2] | [5] | [6] | [7] | [8] | [9]

O=C(O)C(F)(F)C(F)(F)C(F)(F)OC(F)(F)F
inactive: [2] | [5] | [6] | [7] | [8] | [9]

O=C=NCc1cccc(CN=C=O)c1
inactive: [5] | [6] | [7]

Cc1ccc(O)c(-n2nc3ccccc3n2)c1
inactive: [3] | [5] | [6] | [7]

CCOC(C=C(C)CCC=C(C)C)OCC
active: [5] 30.4 µM | [6] 31.3 µM | [7] 3.97 µM
